Laboratory results as given in PubChem BioAssay AID1159580 (chemical genetic matrix, 2015).
Several values for one entry are separate records, joined by “and”; a condition that tells them apart may be missing. Identical values can stand only once. About 2,000 (36%) of roughly 5,500 compounds were called active. Another 18% or so got no clear call; they are omitted. Rule as the data show it: active = normalized growth mostly below about 0.91 (no sharp cut-off); inconclusive = no clear call, values can overlap the other calls; inactive = mostly above about 0.92. The list shows a part of the results.

Test: chemical genetic growth profiling, strain panel (AID 1159580);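 also: tested at 20 µM; growth read once vehicle control cultures reached saturation at 30 °C; 1 = growth at the plate median or of vehicle wells; lower values mean less growth of the strain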
Conditions: S. cerevisiae deletion strains, growth OD

Measured: normalized growth

CC(=O)N[C@@H](CC(C)C)C(=O)O
inactive: locus YAL013W, strain DEP1, active compounds read low 0.983 | locus YAL021C, strain ccr4, active compounds read low 1 | locus YAL026C, strain drs2, active compounds read low 0.989 | locus YAL030W, strain snc1, active compounds read low 1 | locus YBL061C, strain skt5, active compounds read low 0.986 | locus YBR009C, strain hhf1, active compounds read low 0.99 | locus YBR021W, strain FUR4, active compounds read low 1 | locus YBR023C, strain chs3, active compounds read low 1 | locus YBR171W, strain sec66, active compounds read low 0.981 | locus YBR229C, strain ROT2, active compounds read low 0.996 | locus YBR231C, strain swc5, active compounds read low 0.972 | locus YBR279W, strain paf1, active compounds read low 1 | locus YCL011C, strain gbp2, active compounds read low 1.01 | locus YCL016C, strain dcc1, active compounds read low 0.995 | locus YCL029C, strain bik1, active compounds read low 0.97 | locus YCL069W, strain vba3, active compounds read low 0.996 | locus YCR088W, strain abp1, active compounds read low 1 | locus YDL005C, strain med2, active compounds read low 0.991 | locus YDL035C, strain GPR1, active compounds read low 0.985 | locus YDL040C, strain nat1, active compounds read low 0.988 | locus YDL074C, strain BRE1, active compounds read low 1.02 | locus YDL101C, strain DUN1, active compounds read low 0.994 | locus YDL134C, strain PPH21, active compounds read low 0.987 | locus YDL185W, strain tfp1, active compounds read low 0.944 | locus YDL192W, strain arf1, active compounds read low 0.986 | locus YDR001C, strain nth1, active compounds read low 1 | locus YDR069C, strain doa4, active compounds read low 0.971 | locus YDR101C, strain arx1, active compounds read low 0.989 | locus YDR137W, strain rgp1, active compounds read low 1 | locus YDR150W, strain NUM1, active compounds read low 0.983 | locus YDR159W, strain sac3, active compounds read low 0.961 | locus YDR162C, strain NBP2, active compounds read low 0.981 | locus YDR195W, strain ref2 0.948 | locus YDR297W, strain sur2, active compounds read low 0.991 | locus YDR318W, strain mcm21, active compounds read low 0.97 | locus YDR334W, strain swr1, active compounds read low 0.989 | locus YDR335W, strain msn5, active compounds read low 0.987 | locus YDR388W, active compounds read low 0.989 | locus YDR392W, strain spt3, active compounds read low 1.02 | locus YDR502C, strain sam2, active compounds read low 0.972 | locus YEL003W, strain gim4, active compounds read low 0.989 | locus YEL037C, strain rad23, active compounds read low 0.994 | locus YEL061C, strain CIN8 (second series), active compounds read low 0.986 | locus YEL061C, strain CIN8, active compounds read low 0.993 | locus YER015W, strain faa2, active compounds read low 0.993 | locus YER016W, strain bim1, active compounds read low 1.01 | locus YER110C, active compounds read low 0.97 | locus YER111C, strain swi4, active compounds read low 0.988 | locus YER155C, strain BEM2 (second series), active compounds read low 0.98 | locus YER155C, strain BEM2, active compounds read low 0.992 | locus YER167W, strain BCK2, active compounds read low 0.98 | locus YFR010W, strain ubp6, active compounds read low 0.98 | locus YGL078C, strain dbp3, active compounds read low 0.975 | locus YGL086W, strain mad1, active compounds read low 0.996 | locus YGL167C, strain pmr1, active compounds read low 0.972 | locus YGL173C, strain kem1, active compounds read low 0.97 | locus YGL227W, strain vid30, active compounds read low 0.98 | locus YGL240W, strain doc1, active compounds read low 0.972 | locus YGL248W, strain PDE1, active compounds read low 1.01 | locus YGL253W, strain hxk2, active compounds read low 0.986 | locus YGR135W, strain pre9, active compounds read low 0.945 | locus YGR252W, strain gcn5, active compounds read low 1 | locus YHR013C, strain ard1, active compounds read low 1.01 | locus YHR027C, strain rpn1, active compounds read low 1 | locus YHR030C, strain SLT2, active compounds read low 0.975 and 1.04 | locus YHR079C, strain IRE1 (second series), active compounds read low 0.985 | locus YHR079C, strain IRE1, active compounds read low 1.02 | locus YHR094C, strain hxt1, active compounds read low 0.984 | locus YHR129C, strain ARP1, active compounds read low 0.992 | locus YHR142W, strain chs7, active compounds read low 0.992 | locus YHR200W, strain rpn10, active compounds read low 0.978 | locus YIL066C, strain RNR3, active compounds read low 1.01 | locus YIL073C, strain SPO22, active compounds read low 0.849 | locus YIL125W, strain kgd1, active compounds read low 0.992 | locus YIR030C, strain dcg1, active compounds read low 0.969 | locus YJL092W, strain hpr5, active compounds read low 0.989 | locus YJL095W, strain BCK1 (second series), active compounds read low 0.98 | locus YJL095W, strain BCK1, active compounds read low 1.04 and 1.03 | locus YJL115W, strain asf1, active compounds read low 1 | locus YJL129C, strain trk1, active compounds read low 0.959 | locus YJL134W, strain LCB3, active compounds read low 0.984 | locus YJL154C, strain vps35, active compounds read low 0.994 | locus YJL164C, strain tpk1, active compounds read low 1.01 | locus YJL166W, strain qcr8, active compounds read low 0.972 | locus YJL168C, strain set2, active compounds read low 0.997 | locus YJL187C, strain SWE1 (second series), active compounds read low 1.02 | locus YJR043C, strain POL32, active compounds read low 1.02
